Data: article PMC10668032, “Altered binding affinity of SIX1-Q177R correlates with enhanced WNT5A and WNT pathway effector expression in Wilms tumor”
Whole data set: some 33,000 sequences, median “e-score” near -0.05, cut for the highest 2% near 0.38. Shown is part of a subset that was picked to be rich in the highest values.

What follows are sequences tested against T1, SIX1-Q177R homeodomain (human, UniProt Q15475 108-198, Q177R) (assay: universal protein binding microarray; Universal all-10-mer PBM (8x60K, AMADID 030236), 300 nM GST-tagged protein, Alexa Fluor 488 anti-GST; buffer, salt, pH and temperature not stated (as in Berger); high values mean tight binding). Conditions: protein: ivt; tags: N-terminal GST; dsDNA, one strand shown.
T1 sequence: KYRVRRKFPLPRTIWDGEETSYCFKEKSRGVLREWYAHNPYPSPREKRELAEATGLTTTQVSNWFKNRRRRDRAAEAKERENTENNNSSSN
How it was run: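 Homeodomains carrying a GST tag were produced by in vitro transcription/translation, then quantified by anti-GST western blot against a recombinant GST standard curve. Duplicate applications at 300 nM final concentration were made to universal 'all 10-mer' protein binding microarrays in 8×60K format. The Universal PBM Analysis Suite was used to express binding as 8-mer E-scores.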

ACCCGCTC and CACCTGCC are within error of each other in binding signal: 0.227 ± 0.00437 E-score for the first, 0.225 ± 0.0171 E-score for the second.

Compared with ACCCGAAC, TGTCGTAA is lower in binding signal: 0.173 ± 0.0027 E-score for the first, 0.163 ± 0.00414 E-score for the second.

CCCCCCCG and GGGTGATA are the same in binding signal: 0.218 ± 0.0264 E-score for the first, 0.218 ± 0.0149 E-score for the second.

GATCCCGC and CGGGTACG are within error of each other in binding signal: 0.185 ± 0.0357 E-score for the first, 0.182 ± 0.00752 E-score for the second.

Compared with GCGACACC, GCGACACA is lower in binding signal: 0.487 ± 0.00655 E-score for the first, 0.262 ± 0.0569 E-score for the second.

Compared with ACGACACC, ACGACTCC is lower in binding signal: 0.487 ± 0.00563 E-score for the first, 0.309 ± 0.0346 E-score for the second.

GCGACCCC and ACGACCCC are within error of each other in binding signal: 0.212 ± 0.0261 E-score for the first, 0.244 ± 0.0306 E-score for the second.

Going from CACTTGAA to CACCTTAC, the binding signal rises from 0.202 ± 0.00417 E-score to 0.248 ± 0.036 E-score.

First: CACTCTCG
Second: CCCCGAAC
The binding signal of the first is higher: 0.288 ± 0.0157 E-score for the first, 0.181 ± 0.00559 E-score for the second.

Compared with AGGACCCC, AACACCTA is higher in binding signal: 0.205 ± 0.0283 E-score for the first, 0.444 ± 0.00846 E-score for the second.

Compared with GACTCCTC, CACACCTG is higher in binding signal: 0.166 ± 0.0214 E-score for the first, 0.389 ± 0.0159 E-score for the second.

First: AACACATA
Second: GACACCTC
The binding signal of the first is lower: 0.17 ± 0.0243 E-score for the first, 0.4825 ± 0.00161 E-score for the second.

AACACTTG and AACACGTG are within error of each other in binding signal: 0.336 ± 0.0307 E-score for the first, 0.371 ± 0.00902 E-score for the second.

First: AACACCTG
Second: CACACCTA
The binding signal of the first is higher: 0.44457 ± 0.000354 E-score for the first, 0.333 ± 0.00896 E-score for the second.

First: CACACATG
Second: GACCCCTC
The binding signal of the first is lower: 0.165 ± 0.0245 E-score for the first, 0.26 ± 0.015 E-score for the second.

First: CCGAGACA
Second: ATGATACC
The binding signal of the first is lower: 0.274 ± 0.00602 E-score for the first, 0.335 ± 0.0146 E-score for the second.

Going from CACCACGG to ATGCGGTG, the binding signal rises from 0.226 ± 0.00882 E-score to 0.295 ± 0.0245 E-score.

Going from CGGGCGAC to CACTGGGG, the binding signal rises from 0.215 ± 0.0122 E-score to 0.287 ± 0.0142 E-score.

ATAAGGTG and AACTGTGT are within error of each other in binding signal: 0.217 ± 0.0216 E-score for the first, 0.159 ± 0.066 E-score for the second.

Going from CCGGATCC to TCGATACA, the binding signal falls from 0.249 ± 0.0202 E-score to 0.198 ± 0.0102 E-score.

First: CACTCCAG
Second: GTTCGGTA
The binding signal of the first is higher: 0.225 ± 0.00445 E-score for the first, 0.156 ± 0.0218 E-score for the second.

First: AACACCTC
Second: AACACACT
The binding signal of the first is higher: 0.456 ± 0.0111 E-score for the first, 0.276 ± 0.0133 E-score for the second.

Going from TACACCTA to GACACATA, the binding signal falls from 0.47 ± 0.00841 E-score to 0.234 ± 0.0761 E-score.

First: GATACCTA
Second: GACACCTA
The binding signal of the first is lower: 0.3275 ± 0.000891 E-score for the first, 0.463 ± 0.00697 E-score for the second.

First: AACACCTT
Second: AGCACCTC
The binding signal of the first is higher: 0.452 ± 0.0164 E-score for the first, 0.178 ± 0.00186 E-score for the second.

AACACGTT and TACACATA are within error of each other in binding signal: 0.272 ± 0.0421 E-score for the first, 0.209 ± 0.0376 E-score for the second.

TACACGTA and AACACTTC are within error of each other in binding signal: 0.355 ± 0.0208 E-score for the first, 0.326 ± 0.0413 E-score for the second.

GCGGGTTA and CCCGCCCG are within error of each other in binding signal: 0.21 ± 0.00486 E-score for the first, 0.233 ± 0.0272 E-score for the second.

First: CCCCCGAC
Second: ATACCCGA
The binding signal of the first is higher: 0.272 ± 0.00679 E-score for the first, 0.241 ± 0.0123 E-score for the second.

Going from AAGACGTG to ACACTTTC, the binding signal rises from 0.166 ± 0.073 E-score to 0.354 ± 0.0256 E-score.

CCCTTCCC and CACACTTC are within error of each other in binding signal: 0.181 ± 0.0277 E-score for the first, 0.205 ± 0.0263 E-score for the second.

Going from CACCTCTG to CACACCTC, the binding signal rises from 0.2874 ± 0.00224 E-score to 0.403 ± 0.00914 E-score.

CACGTCCC and ATAAACCC are within error of each other in binding signal: 0.165 ± 0.0267 E-score for the first, 0.16 ± 0.0287 E-score for the second.

Going from ACACGAAC to ACCCGATC, the binding signal falls from 0.3433 ± 0.00132 E-score to 0.253 ± 0.057 E-score.

First: ACACGATC
Second: ACACGATA
The binding signal of the first is higher: 0.385 ± 0.00771 E-score for the first, 0.3751 ± 0.00175 E-score for the second.

Going from ACACGAAG to ACACGATG, the binding signal rises from 0.346 ± 0.00991 E-score to 0.3915 ± 0.00105 E-score.

First: CAGCACCC
Second: GGATAACA
The binding signal of the first is lower: 0.188 ± 0.00201 E-score for the first, 0.204 ± 0.00942 E-score for the second.

Compared with CACGGGTC, CCCTGAGG is lower in binding signal: 0.253 ± 0.0022 E-score for the first, 0.177 ± 0.00892 E-score for the second.
